Experimental data from PubChem BioAssay AID1159580 (chemical genetic matrix, 2015).
About 2,000 (36%) of roughly 5,500 compounds were called active. About 18% were inconclusive and are not listed. Cut-off read from the data, not from the text of the source: active = normalized growth mostly below about 0.91 (no sharp cut-off); inconclusive = no clear call, values can overlap the other calls; inactive = mostly above about 0.92. The list shows a part of the results.

Experiment: chemical genetic growth profiling, strain panel (AID 1159580);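 note: tested at 20 µM; growth read once vehicle control cultures reached saturation at 30 °C; 1 = growth at the plate median or of vehicle wells; lower values mean less growth of the strain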
Conditions: S. cerevisiae deletion strains, growth OD

Measured: normalized growth

CNS(=O)(=O)Cc1ccc2[nH]cc(CCN(C)C)c2c1
inactive: locus YAL021C, strain ccr4, stronger effect = lower value 0.999 | locus YAL026C, strain drs2, stronger effect = lower value 1.02 | locus YAL030W, strain snc1, stronger effect = lower value 1.02 | locus YBL061C, strain skt5, stronger effect = lower value 1.03 | locus YBR009C, strain hhf1, stronger effect = lower value 1.03 | locus YBR023C, strain chs3, stronger effect = lower value 1.03 | locus YBR171W, strain sec66, stronger effect = lower value 1.04 | locus YBR231C, strain swc5, stronger effect = lower value 1.03 | locus YBR279W, strain paf1, stronger effect = lower value 1.02 | locus YCL011C, strain gbp2, stronger effect = lower value 1.02 | locus YCL016C, strain dcc1, stronger effect = lower value 1.02 | locus YCL069W, strain vba3, stronger effect = lower value 1.03 | locus YCR088W, strain abp1, stronger effect = lower value 1.03 | locus YDL005C, strain med2, stronger effect = lower value 1.04 | locus YDL040C, strain nat1, stronger effect = lower value 1.02 | locus YDR001C, strain nth1, stronger effect = lower value 1.04 | locus YDR069C, strain doa4, stronger effect = lower value 1.02 | locus YDR137W, strain rgp1, stronger effect = lower value 1.04 | locus YDR159W, strain sac3, stronger effect = lower value 1.03 | locus YDR195W, strain ref2 1 | locus YDR297W, strain sur2, stronger effect = lower value 1.02 | locus YDR334W, strain swr1, stronger effect = lower value 1.02 | locus YDR335W, strain msn5, stronger effect = lower value 1.02 | locus YDR392W, strain spt3, stronger effect = lower value 1.01 | locus YEL003W, strain gim4, stronger effect = lower value 1.02 | locus YEL037C, strain rad23, stronger effect = lower value 1.03 | locus YEL061C, strain CIN8 (second series), stronger effect = lower value 1.03 | locus YER015W, strain faa2, stronger effect = lower value 1.02 | locus YER016W, strain bim1, stronger effect = lower value 1.02 | locus YER111C, strain swi4, stronger effect = lower value 1.02 | locus YER155C, strain BEM2 (second series), stronger effect = lower value 1 | locus YFR010W, strain ubp6, stronger effect = lower value 1.03 | locus YGL167C, strain pmr1, stronger effect = lower value 1.03 | locus YGL173C, strain kem1, stronger effect = lower value 1.05 | locus YGL227W, strain vid30, stronger effect = lower value 1.03 | locus YGL240W, strain doc1, stronger effect = lower value 1.02 | locus YGL253W, strain hxk2, stronger effect = lower value 1.02 | locus YHR013C, strain ard1, stronger effect = lower value 1.07 | locus YHR027C, strain rpn1, stronger effect = lower value 1.04 | locus YHR030C, strain SLT2, stronger effect = lower value 1.07 | locus YHR079C, strain IRE1, stronger effect = lower value 1.05 | locus YHR142W, strain chs7, stronger effect = lower value 1.04 | locus YJL092W, strain hpr5, stronger effect = lower value 1.03 | locus YJL095W, strain BCK1 (second series), stronger effect = lower value 1.02 | locus YJL095W, strain BCK1, stronger effect = lower value 1.01 | locus YJL115W, strain asf1, stronger effect = lower value 1.03 | locus YJL129C, strain trk1, stronger effect = lower value 1.07 | locus YJL154C, strain vps35, stronger effect = lower value 1.03 | locus YJL164C, strain tpk1, stronger effect = lower value 1.02 | locus YJL166W, strain qcr8, stronger effect = lower value 1.02 | locus YJL187C, strain SWE1, stronger effect = lower value 1.03 | locus YJR066W, strain TOR1, stronger effect = lower value 0.977 | locus YKL160W, strain elf1, stronger effect = lower value 1.02 | locus YKR026C, strain gcn3, stronger effect = lower value 1.03 | locus YKR091W, strain srl3, stronger effect = lower value 1.01 | locus YLL001W, strain dnm1, stronger effect = lower value 1.02 | locus YLL026W, stronger effect = lower value 1.01 | locus YLL041C, strain sdh2, stronger effect = lower value 1.02 | locus YLR027C, strain aat2, stronger effect = lower value 1.01 | locus YLR113W, strain HOG1, stronger effect = lower value 0.935 | locus YLR221C, strain rsa3, stronger effect = lower value 1.02 | locus YLR258W, strain gsy2, stronger effect = lower value 1.03 | locus YLR262C, strain YPT6 (second series), stronger effect = lower value 1.04 | locus YLR320W, strain mms22, stronger effect = lower value 1.04 | locus YLR342W, strain FKS1, stronger effect = lower value 1.02 | locus YLR357W, strain rsc2, stronger effect = lower value 1.02 | locus YLR370C, strain arc18, stronger effect = lower value 1.01 | locus YLR384C, strain iki3, stronger effect = lower value 1.03 | locus YML120C, strain ndi1, stronger effect = lower value 1.02 | locus YMR058W, strain fet3, stronger effect = lower value 1.04 | locus YMR125W, strain sto1, stronger effect = lower value 1.02 | locus YMR129W, stronger effect = lower value 1.01 | locus YMR205C, strain PFK2, stronger effect = lower value 1.05 | locus YMR231W, strain pep5, stronger effect = lower value 1.03 | locus YNL071W, strain lat1, stronger effect = lower value 1.03 | locus YNL183C, strain NPR1, stronger effect = lower value 0.97 | locus YNL209W, strain ssb2, stronger effect = lower value 1.02 | locus YNL248C, strain rpa49, stronger effect = lower value 1.06 | locus YNL322C, strain KRE1 (second series), stronger effect = lower value 1.02 | locus YNR049C, strain mso1, stronger effect = lower value 1.02 | locus YOR001W, strain rrp6, stronger effect = lower value 1.03 | locus YOR070C, strain gyp1, stronger effect = lower value 1.03 | locus YOR080W, strain dia2, stronger effect = lower value 1.03 | locus YOR083W, strain WHI5, stronger effect = lower value 1.01 | locus YOR106W, strain vam3, stronger effect = lower value 1.05 | locus YOR231W, strain MKK1, stronger effect = lower value 1.03 | locus YOR265W, strain rbl2, stronger effect = lower value 1.01 | locus YOR270C, strain vph1, stronger effect = lower value 1.1 | locus YOR290C, strain snf2, stronger effect = lower value 1.02 | locus YPL051W, strain arl3, stronger effect = lower value 1.02 | locus YPL078C, strain atp4, stronger effect = lower value 1.02 | locus YPL106C, strain sse1, stronger effect = lower value 1.03 | locus YPL240C, strain hsp82, stronger effect = lower value 1.02 | locus YPL256C, strain CLN2, stronger effect = lower value 1.06
